Results on 11 compounds are retold here after PubChem BioAssay (NCI).

What all share (assay): NCI-60 one-dose screen, 48 h (100 = growth as untreated, 0 = no growth, -100 = all killed)
Settings in all cases: 10 µM unless noted

Experiment [1] concerns NCI-H226 lung.
In experiment [2] the test system is NCI-H322M lung.
Experiment [3] relates to HOP-62 NSCLC.
The subject of experiment [4] is NCI-H460 lung.
The subject of experiment [5] is HOP-92 NSCLC.
Experiment [6] has as its system NCI-H522 lung.
In experiment [7] the test system is A549/ATCC NSCLC.
For experiment [8], the system named is 786-0 renal.
Experiment [9] relates to COLO 205 colon.

About 83,000 compounds went through this panel and 20% of them were active in at least one assay; those are over-represented in the sample as a whole.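 Treatment: one concentration, 48 hours, 96-well format. Scoring: percent growth, with anything below 10 considered active.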 Unmarked numbers belong to inactive results. Calls of active or inactive are those of the source.

As for `C1CCC2(CC1)OOCNCOO2`, the growth in experiment [1] is 107%; in [2], 97.4%; in experiment [3] it was 103%; in [4], 108%; in experiment [5], 122%; in [6], 89.7%. For the same compound, the figures for the growth in experiment [7], in [8] and in [9] were 102%, 105% and 115%, respectively.

On to `C[C@@]12CC[C@@H](O)C[C@@H]1CC[C@H]1[C@H]2CC[C@@]2(C)[C@H](c3ccc(=O)oc3)CC[C@@]12O`, for which the growth is -91.9% (active) in experiment [1]; -45.3% (active) in [2]; -75.3% (active) in experiment [3]; -78.7% (active) in experiment [4]; -13.1% (active) in experiment [5]; -26% (active) in [6]. Moreover, the growth in experiment [7] is -61.9% (active); in experiment [8] it was -51.1% (active); in experiment [9], -68.1% (active).

For the compound `Cc1cnc(/C=C/C(=O)O)cc1-c1cc2c(cc1C)C(C)(C)CCC2(C)C`, the growth in experiment [1] is 82.8%; in [2] it was 110%; in experiment [3], 94.4%; in experiment [4], 85.8%; in experiment [5] it was 56.8%; in [6], 65.8%. The growth in experiment [7] is 63.3%; in experiment [8], 76.5%; in experiment [9], 102%.

Regarding `O=C([O][Hg][c]1ccccc1)c1ccccc1`, the growth was 96.4% in [1]; 67.7% in experiment [2]; -33.7% (active) in experiment [3]; 11.7% in experiment [4]; -61.3% (active) in experiment [5]; -64.1% (active) in experiment [6]. Also, the growth in experiment [7] was 76.2%; in experiment [8] it was -93.8% (active); in experiment [9], -70% (active).

For `O=C(CCCCCNC1=CC(=O)c2ccccc2C1=O)NCCC[Te]c1ccccc1`, the growth was -54.6% (active) in experiment [1]; -8.86% (active) in experiment [2]; -51% (active) in [3]; -45.3% (active) in [4]; -32.4% (active) in [5]; -18.5% (active) in experiment [6]. For the same compound, the growth in [7] is -45.4% (active); in experiment [8], -48.5% (active); in experiment [9], -57% (active).

With `CN1CC(CNC(=O)OCc2ccccc2)CC2c3cccc4c3c(cn4C)CC21` (configuration not stated), the growth in experiment [1] was 78%; in [2] it was 82.9%; in [3], 35.2%; in experiment [4], 40.4%; in experiment [5], 29.5%; in [6] it was 60.5%. The growth in experiment [7] is 45.5%; in experiment [8], 42.8%; in experiment [9] it was -72.5% (active).

With `CN1C(=O)C23CC4(C56CC78SSC(CO)(C(=O)N7C5Nc5ccccc56)N(C)C8=O)c5ccccc5NC4N2C(=O)C1(CO)SS3` (configuration not stated), the growth in [2] was -94.5% (active); in [3], -86.4% (active); in experiment [4] it was -89.4% (active); in experiment [5] it was -99% (active); in experiment [6], -85.9% (active); in experiment [7], -88.5% (active). Further, the growth in [8] was -97.4% (active); in experiment [9], -87.8% (active).

`CCCc1cc(O)c2c3c(c(=O)oc2c1)CN(C)CC3`: the growth in experiment [1] is 38.9%; in experiment [3], 28.6%; in experiment [4], 11.9%; in experiment [5] it was 81.6%; in [6], 18.4%; in experiment [7], 29.1%. The growth in experiment [8] was 55%; in [9] it was 21%.

Consider `CC(=O)ONc1ccc([N+](=O)[O-])c(C(F)(F)F)c1`, for which the growth in [1] is 97.8%; in experiment [2], 108%; in experiment [3], 80%; in [4], 109%; in experiment [5], 99.6%; in experiment [6], 97.8%. Further, the growth in experiment [7] is 95.3%; in experiment [8] it was 97.6%; in [9] it was 106%.

With `C/C(Cc1ccc(Cl)cc1)=C(\c1ccc(OCCN2CCOCC2)cc1)c1ccc(OC(=O)Cc2ccccc2)cc1`, the growth in experiment [1] was 101%; in experiment [2], 83%; in [3] it was 102%; in experiment [4], 95.8%; in experiment [5] it was 77.2%; in experiment [6], 69.7%. Besides, the growth in experiment [7] was 78.9%; in [8], 92.6%; in [9] it was 99.8%.

Regarding `CCOC(=O)CCN(C)C1=Nc2ccc(Cl)cc2C(c2ccccc2)=[N+]([O-])C1`, the growth in experiment [1] was 104%; in experiment [2] it was 98.4%; in experiment [3], 96.6%; in experiment [4], 106%; in experiment [5] it was 98.6%; in experiment [6] it was 70.9%. Moreover, the results for the growth in [7], in experiment [8] and in [9] were 100%, 117% and 129%, respectively.
